Measurements from PubChem BioAssay (NCATS).
Inconclusive results are not listed. Calls of active or inactive are those of the source. Unless noted, calls come from the whole dose curve; as a rule, active = well fitted curve in the direction sought with a large enough effect; inconclusive = small, poorly fitted or top-dose-only effect, or another doubt; inactive = no such curve, though single readings can be large; an effect the other way counts as inactive or inconclusive.

What was measured:
[1] = test system: PA-1; assay: Primary qHTS to identify gynecologic anti-cancer compounds using libraries of approved drugs and bioactive compounds (AID 1345084); settings: Gynecologic cancer cell panel viability, ATPlite luminescence, 48 h; series mostly up to 57.5 µM; note: % is set by controls: 0 for no effect and ±100 for the full control effect; nearly all actives have a fitted effect of over 55% in size
In short: (§1)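 Cells, 1,000 per well, plated 16 h, then exposed 48 h at 37 C to compounds. Viability by ATPlite luminescence after 15 min at room temperature.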

[2] = test system: SKOV3; assay: as above; settings: Gynecologic cancer cell panel viability, ATPlite luminescence, 48 h; series mostly up to 57.5 µM
In short: as §1

[3] = test system: Tov-21-G; assay: as above; settings: Gynecologic cancer cell panel viability, ATPlite luminescence, 48 h; series mostly up to 57.5 µM
In short: as §1

[4] = test system: Tov112D; assay: as above; settings: Gynecologic cancer cell panel viability, ATPlite luminescence, 48 h; series mostly up to 57.5 µM
In short: as §1

[5] = Drug repurposing screens with cells derived from glioblastoma tumor samples (AID 1345199); settings: GBM patient neurospheres viability, ATP luminescence, 48 h; note: nearly all actives have a fitted effect of over 40% in size; note: potency is the fitted concentration of half-maximal effect; for activity, negative = cell killing: % is set by controls: 0 for no effect and ±100 for the full control effect
In short: (§2)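 Primary testing used CD133+ neurospheres from four GBM patients, seven concentrations, 48 h exposure and ATP-based viability; confirmation added three slower-growing patient lines.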

[6] = test system: astro; assay: as above; settings: viability, ATP luminescence, 48 h; series mostly up to 45.9 µM
In short: as §2

[7] = biological target: Nuclear receptor subfamily 1 group I member 2 (Rattus norvegicus) (UniProt Q9R1A7); assay: qHTS assay for small molecule activators of the rat pregnane X receptor (rPXR) signaling pathway (AID 651751; call rule not given here; note: 0% is about no effect); settings: rPXR reporter cells, luciferase (One-Glo), 24 h
[8] = at 45.9 µM (top of the series), tumour line B
[9] = at 45.9 µM (top of the series), tumour line D
[10] = at 46.1 µM (top of the series), tumour line C

Sequence of Nuclear receptor subfamily 1 group I member 2 (Rattus norvegicus) (Q9R1A7 whole entry, looked up): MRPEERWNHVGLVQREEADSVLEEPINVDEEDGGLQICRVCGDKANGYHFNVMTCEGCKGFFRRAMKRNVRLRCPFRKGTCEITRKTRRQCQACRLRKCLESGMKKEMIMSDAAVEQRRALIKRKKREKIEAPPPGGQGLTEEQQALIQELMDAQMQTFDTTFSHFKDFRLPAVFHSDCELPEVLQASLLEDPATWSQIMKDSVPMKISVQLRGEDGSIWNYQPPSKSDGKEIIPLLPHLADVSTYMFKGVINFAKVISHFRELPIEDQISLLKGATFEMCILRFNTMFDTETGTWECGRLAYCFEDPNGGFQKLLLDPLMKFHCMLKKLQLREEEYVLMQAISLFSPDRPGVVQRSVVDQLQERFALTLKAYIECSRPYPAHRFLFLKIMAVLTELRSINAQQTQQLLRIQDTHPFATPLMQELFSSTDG

CC1=C2C(=O)C3[C@@H](CC=C4C[C@@H](O)CC[C@@]43C)[C@@H]2CC[C@]12O[C@@H]1C[C@H](C)CN[C@H]1[C@H]2C (stereo partly drawn)
inactive: Potency [1] | Potency [2] | Potency [3] | Potency [4]

CC(N)Cc1c[nH]c2ccccc12 (stereo not drawn)
inactive: Potency [1] | Potency [3] | Potency [4]

CC(C)C1(OO)C=C2C(=O)CC3C(C)(C(=O)O)CCCC3(C)C2CC1 (stereo not drawn)
inactive: Potency [1] | Potency [2] | Potency [3] | Potency [4]

CC[C@H]1CN2CC[C@H]1C[C@H]2[C@H](O)c1ccnc2ccc(OC)cc12
inactive: Potency [1] | Potency [2] | Potency [3] | Potency [4]

CC(C)[C@@H](CN1CC[C@@](C)(c2cccc(O)c2)[C@@H](C)C1)NC(=O)[C@H]1Cc2ccc(O)cc2CN1
inactive: Potency [1] | Potency [3] | Potency [4]

C=C[C@H]1CN2CC[C@H]1C[C@@H]2[C@@H](O)c1ccnc2ccccc12
inactive: Potency [1] | Potency [2] | Potency [3] | Potency [4] | activity, negative = cell killing [5, 8] -7.16% | activity, negative = cell killing [5, 9] -9.4% | activity, negative = cell killing [5, 10] 15.7% | Potency [6]
active: Potency ([5]; tumour line A) 17.8 µM

N#CC(C#N)=Cc1cc(O)c(O)c(O)c1
active: Potency ([5]; tumour line D) 12.6 µM
inactive: activity, negative = cell killing [5, 8] -27.1%

C/C=C(\C)C(=O)OC1C(C)OC(OC2C(C)OC(OC3CCC4(C)C(=CCC5C4CCC4(C)C(C(C)OC6OC(COC7OC(CO)C(O)C(O)C7O)C(O)C(O)C6O)CCC54O)C3)CC2OC)C(O)C1OC (stereo not drawn)
inactive: activity change, negative = cytotoxicity [1] 9.3% [at 11.6 µM] | activity change, negative = cytotoxicity [2] -10% [at 11.6 µM] | activity change, negative = cytotoxicity [3] 3.11% [at 11.6 µM] | activity change, negative = cytotoxicity [4] -0.387% [at 11.6 µM]

O=C1C[C@@H]2OCC=C3CN4CC[C@]56c7ccccc7N1[C@H]5[C@H]2[C@H]3C[C@H]46
active: Potency ([5]; tumour line A) 12.6 µM
inactive: Potency [1] | Potency [2] | Potency [3] | Potency [4] | activity, negative = cell killing [5, 8] -6.57% | activity, negative = cell killing [5, 9] -6.6% | activity, negative = cell killing [5, 10] 6.33% | Potency [6] | max response [7] 0.534%
